From PubChem BioAssay AID651640 (Broad Institute, 2012) come the findings set out here.

Molecules are shown by their SMILES. Values joined by “and” are separate entries in the source; they are usually repeats but may differ in a detail not shown here. Identical values can stand only once. Out of some 350,000 compounds screened, about 6,000 (1.7%) were called active. Another 5% or so got no clear call; they are omitted. No stated cut-off is given here; in the data, active means CPE inhibition above about 20% (passing the limit was not always enough); inconclusive means no clear call, values can overlap the other calls; tested in BHK-21 cells. Shown is part of a subset that was picked to be rich in actives. More than one record can exist for a structure, and the calls need not agree.

The test in a line: protection of cells from dengue 2 killing – plate reader, single concentration, primary screen (AID 651640).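 Further: 0% = median of neutral control wells and 100% = median of positive control wells.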 The following applies: DENV2-infected cells, cytopathic effect rescue, at 9.99 µM, stronger effect = higher value. For orientation: Cytopathic effects are the visible damage that an infection or toxin causes in cultured cells.
As to `C[C@H](CO)N1C[C@H](C)[C@@H](CN(C)Cc2ccc(C(F)(F)F)cc2)Oc2ccc(NC(=O)Cn3cnnn3)cc2CC1=O`, the CPE inhibition was 7.25% (inactive).

On to `C[C@@H]1CN([C@@H](C)CO)C(=O)c2cc(NC(=O)Nc3cccc4ccccc34)ccc2O[C@@H](C)CCCCO[C@@H]1CN(C)S(=O)(=O)c1ccc(Cl)cc1`, for which the CPE inhibition was -12.5% (inactive).

Take `O=C(CCNC(=O)c1ccc(Br)cc1)NCC(c1ccco1)N1CCCCC1` (centres undefined): the CPE inhibition was 81.5% (active).

For the molecule `CC=Cc1ccc2n(c1=O)C[C@@H]1[C@@H](CO)[C@H](C(=O)NCCc3ccccc3)N(C(C)=O)[C@H]21` (mixture of isomers), the CPE inhibition was -2.04% (inactive).

As to `CCC(=O)N(C)C[C@@H]1Oc2ncc(C3=CCCC3)cc2C(=O)N([C@H](C)CO)C[C@@H]1C`, the CPE inhibition is -6.55% (inactive).

On to `CO[C@@H]1CN(C)C(=O)c2ccc(NC(=O)c3ccc(F)cc3)cc2OC[C@H](C)N(C(=O)c2ccc(F)cc2)C[C@@H]1C`, for which the CPE inhibition is -1.44% (inactive).

For the molecule `COc1ccc2c3c(n(C)c2c1)[C@@H](CO)N(C(C)=O)CC31CCN(C(=O)C2CC2)CC1`, the CPE inhibition was -6.89% (inactive).

Consider `CCCNC(=O)N1[C@@H]2CNC[C@H]1C2c1ccc(-c2ccccc2)cc1` (some centres undefined), for which the CPE inhibition is -5.46% (inactive) and 6.08% (inactive).

In the case of `Cc1cccc(C)c1OCCN1CCOCC1`, the CPE inhibition was 5.93% (inactive).

As to `C[C@@H]1CN([C@H](C)CO)C(=O)c2cc(-c3ccc(C#N)cc3)cnc2O[C@@H]1CN(C)C(=O)Nc1ccccc1`, the CPE inhibition was -5.47% (inactive).

Consider `CO[C@H]1CN(C)C(=O)c2ccc(NC(=O)C3CC3)cc2OC[C@@H](C)N(C(=O)CN2CCOCC2)C[C@H]1C`, for which the CPE inhibition is 41.3% (active).

Take `Cc1ccc(S(=O)(=O)Nc2ccc3c(c2)C(=O)N([C@@H](C)CO)C[C@@H](C)[C@H](CN(C)Cc2ccncc2)O3)cc1`: the CPE inhibition was 35.3% (active).

For `Cc1cc([N+](=O)[O-])nn1Cc1ccc(F)cc1`, the CPE inhibition is -2.03% (inactive).

Regarding `CCC(=O)N(C)C[C@H]1Oc2ncc(C#Cc3cccnc3)cc2C(=O)N([C@H](C)CO)C[C@H]1C`, the CPE inhibition was 4.92% (inactive).

In the case of `CC(C)(C)[C@H]1C=C(C(=O)NCc2ccccc2)O[C@@H](OCc2ccc(CO)cc2)C1`, the CPE inhibition is 51.1% (active) and -3.51% (inactive).

`C[C@@H]1CN([C@H](C)CO)C(=O)c2ccccc2-c2ccccc2CO[C@H]1CN(C)C(=O)CCC(F)(F)F`: the CPE inhibition is 1.69% (inactive).

As for `COC(=O)[C@]12CCCCC=C1N(Cc1ccc(Cl)cc1Cl)C(=O)[C@H](CC(=O)NCc1cccc3ccccc13)C2`, the CPE inhibition is -2.75% (inactive).

In the case of `COCC(=O)Nc1ccc2c(c1)C(=O)N(C)C[C@@H](OC)[C@@H](C)CN(C(=O)c1ccccc1)[C@@H](C)CO2`, the CPE inhibition was 0.375% (inactive).

`O=C(C[C@H]1C=C[C@@H](NC(=O)Nc2cc(F)ccc2F)[C@H](CO)O1)NCCCN1CCOCC1`: the CPE inhibition is -8.14% (inactive).

Regarding `C/C=C/c1ccc2c(c1)O[C@H](CN(C)C(=O)c1ccc3c(c1)OCO3)[C@@H](C)CN([C@H](C)CO)S2(=O)=O`, the CPE inhibition is 19.1% (inactive).

For `COc1ccc(OC)c(C(=O)c2ccc(Cl)cc2)c1`, the CPE inhibition is 1.87% (inactive).

As to `CCCC#Cc1ccc2c(c1)O[C@H](CN(C)C(=O)c1ccncc1)[C@H](C)CN([C@H](C)CO)S2(=O)=O`, the CPE inhibition is -4.65% (inactive).

For the molecule `C[C@@H]1CCCCO[C@@H](CN(C)CC2CCCCC2)[C@H](C)CN([C@H](C)CO)C(=O)c2cc(NC(=O)C3CCCCC3)ccc2O1`, the CPE inhibition was -14.3% (inactive).

Turning to `C[C@@H]1CN([C@@H](C)CO)S(=O)(=O)c2ccc(-c3ccccc3F)cc2O[C@H]1CN(C)Cc1cncnc1`, the CPE inhibition is -7.02% (inactive).

Consider `C[C@H]1CN([C@@H](C)CO)C(=O)c2cc(C#Cc3ccc(F)cc3)cnc2O[C@@H]1CN(C)C(=O)Nc1ccc(F)cc1`, for which the CPE inhibition is -4.85% (inactive).

In the case of `C/C=C/c1ccc2c(c1)O[C@H](CN(C)C(C)=O)[C@H](C)CN([C@H](C)CO)S2(=O)=O`, the CPE inhibition was -7.9% (inactive).

Consider `CC(C)C(=O)Nc1ccc2c(c1)C(=O)N(C)[C@@H]1CC[C@@H](CC(=O)NCCc3ccccc3)O[C@H]1CO2`, for which the CPE inhibition was 19% (inactive).

Regarding `CCC(=O)N(C)C[C@@H]1Oc2cc(C#C[C@H](C)O)ccc2S(=O)(=O)N([C@@H](C)CO)C[C@H]1C`, the CPE inhibition is -5.73% (inactive).

As to `CN1OC[C@@H]2CN(C(=O)c3cccnc3)[C@H](c3ccc(N4CCCCC4)cc3)C[C@@H]21`, the CPE inhibition is 42.6% (active).

As for `CC(C)(C)[S@@](=O)N1Cc2cc(C(=O)N3CCOCC3)nc(-c3cccc(-c4ccc(C#N)cc4)c3)c2[C@H]1CCO`, the CPE inhibition was -2.86% (inactive).

Regarding `COc1ccc(-c2cn[nH]c2-c2ccc(OC)cc2)cc1`, the CPE inhibition is 4.92% (inactive).

Turning to `C[C@@H]1CN([C@@H](C)CO)C(=O)c2cccc(NS(=O)(=O)c3cccs3)c2O[C@@H]1CN(C)CC1CC1`, the CPE inhibition was 30.5% (active).

As for `C[C@H]1CN([C@@H](C)CO)C(=O)Cc2cc(NC(=O)C3CCCCC3)ccc2O[C@H]1CN(C)C(=O)Nc1ccc(C(F)(F)F)cc1`, the CPE inhibition is -1.37% (inactive).

As to `Cc1noc(C)c1NC(=O)Nc1ccc2c(c1)C(=O)N([C@@H](C)CO)C[C@H](C)[C@H](CN(C)S(=O)(=O)c1cn(C)cn1)OCCCC[C@@H](C)O2`, the CPE inhibition was -4.2% (inactive).

As to `Cc1ccc(CCN2CC(C(=O)NCCc3ccccc3)CC2=O)cc1` (centres undefined), the CPE inhibition was 34.2% (active).

For `Cc1ccc(-c2cc(=O)c3ccc(F)cc3[nH]2)cc1`, the CPE inhibition was 25% (active).

As to `COc1ccc(C#Cc2cnc3c(c2)C(=O)N([C@H](C)CO)C[C@@H](C)[C@@H](CN(C)C(=O)CN(C)C)O3)cc1`, the CPE inhibition is 33.2% (active).

`C[C@@H]1CN([C@@H](C)CO)C(=O)c2cccc(NC(=O)Nc3ccc(F)cc3)c2O[C@H]1CN(C)C(=O)Nc1ccc(F)cc1`: the CPE inhibition is 14.7% (inactive).

For `CCS(=O)(=O)N1CCCCN2[C@@H](CO)[C@@H](c3ccc(-c4ccccc4)cc3)[C@@H]2C1`, the CPE inhibition was 12.3% (inactive).

As to `COc1ccccc1NC(=O)N[C@H]1C=C[C@H](CC(=O)N[C@@H](C)c2ccccc2)O[C@H]1CO`, the CPE inhibition was 4.39% (inactive).

As to `CN(C)CC(=O)N[C@@H]1CC[C@H](CCn2cc(C3CCCC3)nn2)O[C@H]1CO`, the CPE inhibition is 77.7% (active).

Consider `Cc1noc(C)c1NC(=O)Nc1ccc2c(c1)CC(=O)N([C@H](C)CO)C[C@@H](C)[C@H](CN(C)S(=O)(=O)c1cccs1)O2`, for which the CPE inhibition is 5.9% (inactive).

Turning to `CC(C)CC#Cc1cnc2c(c1)C(=O)N([C@@H](C)CO)C[C@H](C)[C@@H](CN(C)C(=O)c1ccc(F)cc1)O2`, the CPE inhibition was -4.54% (inactive).

Take `CCC(=O)N1C[C@@H](C)[C@@H](OC)CN(C)C(=O)c2ccc(NC(=O)C3CCCCC3)cc2OC[C@@H]1C`: the CPE inhibition was -0.243% (inactive).

Consider `CC1(c2ccc(Cl)cc2)NC(=O)N(CC(=O)c2ccc3c(c2)OCO3)C1=O` (centres undefined), for which the CPE inhibition is 14.3% (inactive).

On to `CO[C@H]1CN(C)C(=O)c2cc(NC(=O)c3nc4ccccc4s3)ccc2OC[C@H](C)N(Cc2cccnc2)C[C@@H]1C`, for which the CPE inhibition was 21.1% (active).

As for `CN1c2ccc(Br)cc2[C@H]2[C@H](CCN2S(=O)(=O)c2ccc(F)cc2)[C@@H]1CO`, the CPE inhibition was 0.0605% (inactive).

Regarding `COc1ccc(NC(=O)N(C)C[C@H]2Oc3ccc(NS(=O)(=O)c4cccs4)cc3C(=O)N([C@@H](C)CO)C[C@H]2C)cc1`, the CPE inhibition is -6.98% (inactive).

For the molecule `CN(C)CC(=O)N[C@H]1CC[C@H](CCNC(=O)Nc2ccc(F)cc2)O[C@H]1CO`, the CPE inhibition is 6.32% (inactive).

In the case of `O=C(C1CCCCC1)N1CC2(C1)[C@H](c1ccccc1)[C@@H](CO)N2CCC(F)(F)F`, the CPE inhibition is 34.6% (active).

Turning to `C/C=C/c1ccc2c(c1)O[C@@H](CN(C)C(=O)Cc1ccccn1)[C@@H](C)CN([C@H](C)CO)S2(=O)=O`, the CPE inhibition is 3.81% (inactive).

As for `Cc1noc(C)c1S(=O)(=O)N(C)C[C@@H]1OCCCC[C@H](C)Oc2ccc(NC(=O)NC3CCCCC3)cc2C(=O)N([C@@H](C)CO)C[C@H]1C`, the CPE inhibition was -11.4% (inactive).

As for `COc1cccc(S(=O)(=O)N2C[C@@H](O)COC[C@H]3O[C@H](CC(=O)N4CCCCC4)CC[C@@H]32)c1`, the CPE inhibition is -9.51% (inactive).

As to `CCOc1ccc(C(=O)Nc2ccc(CN3CCOCC3)cc2)cc1Cl`, the CPE inhibition is 29.8% (active).

Take `COCC(=O)N[C@@H]1C[C@@H]2O[C@@H](CO)CC[C@@H]2O[C@@H]1CCc1ccc(-c2ccccc2)cc1`: the CPE inhibition was 14.8% (inactive).

With `C[C@H]1CN([C@@H](C)CO)S(=O)(=O)c2ccc(C3=CCCC3)cc2O[C@H]1CN(C)C(=O)Nc1ccc2c(c1)OCO2`, the CPE inhibition was -1.69% (inactive).

As to `Cc1noc(C)c1S(=O)(=O)N(C)C[C@@H]1OCCCC[C@@H](C)Oc2ccc(NS(=O)(=O)c3ccccc3)cc2C(=O)N([C@H](C)CO)C[C@@H]1C`, the CPE inhibition is -8.98% (inactive).

For `Cc1noc(C)c1NC(=O)Nc1ccc2c(c1)C(=O)N([C@H](C)CO)C[C@H](C)[C@H](CN(C)C(=O)C1CCCCC1)OCCCC[C@@H](C)O2`, the CPE inhibition was -8% (inactive).

With `O=C(C[C@H]1CC[C@H]2[C@@H](COC[C@@H](O)CN2S(=O)(=O)c2ccc(Cl)cc2)O1)NCCN1CCCCC1`, the CPE inhibition was 23.7% (active).

With `C[C@@H]1CCCCO[C@H](CN(C)S(=O)(=O)c2cccs2)[C@H](C)CN([C@H](C)CO)C(=O)c2cc(NC(=O)c3ccccc3)ccc2O1`, the CPE inhibition was 56.2% (active).

Consider `N#C[C@H]1[C@@H](c2ccccc2C2=CCCC2)[C@H](CO)N1C(=O)c1cccc(F)c1`, for which the CPE inhibition is 19.5% (inactive).

Consider `C[C@@H]1CN([C@@H](C)CO)C(=O)c2cc(NC(=O)Nc3cccc4ccccc34)ccc2O[C@H]1CN(C)Cc1ccc(Oc2ccccc2)cc1`, for which the CPE inhibition was 29.3% (active).

On to `CCNC(=O)C[C@@H]1CC[C@H]2[C@@H](COc3ccc(NC(=O)Cc4cccs4)cc3C(=O)N2C)O1`, for which the CPE inhibition is -0.188% (inactive).

Take `CC(Oc1cccc(Cl)c1)C(=O)Nc1ccc(S(=O)(=O)Nc2ncccn2)cc1` (centres undefined): the CPE inhibition is 2.3% (inactive).

As to `COCC(=O)N(C)C[C@@H]1Oc2ncc(-c3ccccc3OC)cc2C(=O)N([C@@H](C)CO)C[C@@H]1C`, the CPE inhibition is 0.798% (inactive).

Consider `O=C(NCC[C@H]1CC[C@H](NC(=O)C2CC2)[C@@H](CO)O1)c1ccc(F)cc1`, for which the CPE inhibition is -6.48% (inactive).

`O=C(C[C@@H]1CC[C@H](NS(=O)(=O)c2cccc(F)c2)[C@H](CO)O1)N1CCCCC1`: the CPE inhibition is -2.32% (inactive).

As for `C[C@@H]1CN([C@H](C)CO)C(=O)c2cc(NC(=O)Cc3ccccc3)ccc2O[C@@H]1CN(C)CC1CCCCC1`, the CPE inhibition was -0.335% (inactive).

Regarding `CO[C@@H]1CN(C)C(=O)c2ccc(NS(C)(=O)=O)cc2OC[C@@H](C)N(C(=O)CC2CC2)C[C@@H]1C`, the CPE inhibition is -2.7% (inactive).
